aDG glyco act = increases alpha dystroglycan glycosylation | activation, % at 10 µM | actives 0.22% (n = 360,000) | AID 624168 | Pro5-aDG cells, alpha-DG glycosylation AlphaScreen (IIH6); 0% Pro5, 100% B10-LARGE cell signal;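 active means activation of at least 8% versus controls, or a plate z-score of at least 8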;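 further: Pro5 are CHO cells carrying HIG-tagged alpha-DG that lacks glycosylation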
A3A deaminase = human APOBEC3A DNA deaminase inhibition | recombinant A3A, FAM/TAMRA ssDNA deamination fluorescence | actives 0.41% (n = 330,000) | P31941 | inhibition, % at 20 µM;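 active means at least 40% inhibition at 20 µM here, with at most 30% in a related deaminase screen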;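 further: plate controls were A3A with DMSO for no effect and wells lacking A3A enzyme for full effect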
PHOSPHO1 inh = blocks human PHOSPHO1 phosphatase activity. recombinant PHOSPHO1, absorbance phosphatase assay. inhibition, % at 13.3 µM. Q8TCT1. AID 1565. actives 1.1% (n = 290,000); in the data active means inhibition above about 60%
rCAG RNA binder = binds r(CAG) RNA repeats | inhibition, % at 3 µM | r(CAG) RNA repeat, TO-PRO-1 dye displacement fluorescence | actives 1.3% (n = 370,000);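 active means inhibition above the plate cutoff, the mean of all test compounds on that plate plus 3 SD, cut at about 35% in these data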;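 further: 0% = DMSO alone and 100% = 100 µM mitoxantrone as full dye displacement; higher means more dye released from RNA so lower well fluorescence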
APOBEC3G inh = APOBEC3G (human) deaminase inhibition | Q9HC16 | recombinant A3G, ssDNA deamination FAM/TAMRA fluorescence | inhibition, % at 20 µM | actives 0.28% (n = 330,000) | AID 493012;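 active means inhibition of at least 40% at 20 µM, with no more than 30% in the related APOBEC3A deaminase screen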;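 further: plate controls were DMSO wells with A3G for no effect and wells lacking A3G enzyme for full effect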
Target sequence (Q9HC16 whole entry, looked up): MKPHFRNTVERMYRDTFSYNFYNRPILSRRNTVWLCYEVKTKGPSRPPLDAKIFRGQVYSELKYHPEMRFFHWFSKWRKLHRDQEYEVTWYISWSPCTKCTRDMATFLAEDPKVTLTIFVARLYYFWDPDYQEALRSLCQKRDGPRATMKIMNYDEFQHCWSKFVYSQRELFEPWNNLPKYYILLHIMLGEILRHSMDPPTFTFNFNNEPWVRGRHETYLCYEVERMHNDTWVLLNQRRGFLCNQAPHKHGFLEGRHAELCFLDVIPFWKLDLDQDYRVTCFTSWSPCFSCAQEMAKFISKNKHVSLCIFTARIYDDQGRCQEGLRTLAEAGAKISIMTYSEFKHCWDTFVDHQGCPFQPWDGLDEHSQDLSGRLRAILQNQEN
ALR H2O2 inh = blocks human ALR sulfhydryl oxidase activity; purified ALR, DTT oxidation, H2O2 HRP-luminol luminescence; inhibition, % (test concentration not listed); AID 485317; actives 3.8% (n = 290,000); P55789;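 active means mean replicate inhibition above about 79%, with every replicate also reaching it, limit read from the data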
Active calls of the source: *; x = not tested or not shown. In the library only some 5.4% were active in any assay of this set; here they are far more common.

SMILES | aDG glyco act | A3A deaminase | PHOSPHO1 inh | rCAG RNA binder | APOBEC3G inh | ALR H2O2 inh
CCCCCOc1ccc(CSC(=N)N)cc1[N+](=O)[O-] | 0 | -3 | 11 | 16 | -9 | 99*
CC1=C(C(=O)N2CCCCCC2)CC(CC(=O)NCCN2CCOCC2)C(=O)N1Cc1ccc(F)cc1 (configuration not stated) | 0 | x | x | 3 | x | x
Cc1ccccc1NC(=O)OCCCN1C(=O)CCC12CCC(C)CC2 (configuration not stated) | x | x | x | 0 | x | x
CCOC(=O)[C@@]12CCC3=C1N(CCC3)C(=O)[C@H](CC(=O)N1CCN(C(=O)C3CC3)CC1)C2 | x | x | x | 2 | x | x
O=C(Nc1ccccc1C(=O)O)c1ccc(NC(=O)c2ccc(Br)o2)cc1 | 0 | 0 | -5 | x | 0 | 16
COc1ccc(N2CCN(C(=O)CN(C)S(=O)(=O)c3cnc[nH]3)CC2)cc1 | 0 | -9 | 10 | 1 | -12 | 87*
Cc1cc(C)c2c(N)c(S(=O)(=O)Cc3ccccc3)sc2n1 | 0 | -1 | 20 | 7 | -6 | 91*
O=[N+]([O-])c1ccc2c(c1)CO[C@]21O[C@H](CCO)C[C@H](O)[C@H]1O | x | x | x | 1 | x | x
O=[N+]([O-])c1ccccc1N=NNc1ccccc1 | 0 | x | x | 4 | x | x
O=C(NCc1ccc2c(c1)OCO2)c1ccccc1Cl | 0 | 8 | x | -1 | 0 | -7
O=C(CCn1nnc(-c2cccs2)n1)NCc1cccs1 | x | x | x | -1 | x | x
COc1ccc(-c2cn(-c3ccccc3)nc2CO)cc1 | 0 | -1 | -2 | -3 | -5 | 97*
Cc1onc(-c2ccccc2Cl)c1C(N)=O | 0 | 1 | 9 | -2 | 1 | -31
CCCN1CCN(C(=O)CCc2nnc3ccc(N4CCN(c5cccc(OC)c5)CC4)nn23)CC1 | 0 | -1 | 28 | -9 | 0 | 99*
O=C(NCC1CCN(C(=O)C(=O)c2cccs2)CC1)c1ccc2ccccc2c1 | x | x | x | 3 | x | x
COc1ccc(/C=C2/C(=O)N(c3c(F)c(F)c(F)c(F)c3F)N=C2C)cc1 | 0 | -8 | 50 | 16 | 2 | 90*
CCCn1cnc2cc(NCc3ccccc3O)ccc21 | 0 | -3 | -5 | -2 | -13 | 99*
CN1CCN(CCNC(=O)c2ccc3nc(-c4ccc(F)cc4)c(-c4ccc(F)cc4)nc3c2)CC1 | 8.0* | -2 | 14 | -7 | -3 | 0
CCc1ccc(NC(=O)COC(=O)/C=C/c2ccco2)cc1 | 0 | 22 | x | 16 | 10 | 3
Cc1ccc(-c2cc(-c3ccccc3)c3c(N)c(S(C)(=O)=O)sc3n2)cc1 | 0 | 1 | 82* | 26 | -3 | 62
CCOc1cc(/C=C(\C#N)c2nc3ccccc3[nH]2)ccc1OC(C)C(=O)O (configuration not stated) | 0 | -1 | 20 | 19 | -8 | 98*
O/N=C(\Cc1cscn1)c1ccc(O)cc1O | 0 | -3 | -42 | 4 | -4 | 82*
COC(=O)C1=C(C(=O)OC)[C@@H]2N(C)c3ccccc3[C@@]23C[C@@H](C(=O)OC)N=C3N1 | 0 | -2 | 35 | -2 | -4 | 11
CC(C)COC(=O)N1CCCCC1c1cc(C(=O)N2CCOCC2)no1 (configuration not stated) | 0 | x | x | 0 | x | x
CC1(C(=O)NS(=O)(=O)Cc2ccccc2C(F)(F)F)CCN1C(=O)c1ccccc1 (configuration not stated) | 1 | x | x | 8 | x | x
SMILES | aDG glyco act | A3A deaminase | PHOSPHO1 inh | rCAG RNA binder | APOBEC3G inh | ALR H2O2 inh
CC(C)(C)CC(=O)NC(=S)N1CCCCCC1 | 0 | 0 | 69* | -2 | -7 | 10
CCC(NC(=O)c1ccccc1NC(=O)c1ccc(C)cc1)C(=O)O (configuration not stated) | 0 | 1 | 12 | 6 | -4 | -2
CCn1c(O)c(C=Nc2ccccc2)oc1=S | 0 | 16 | 103* | 4 | 3 | 49
Clc1ccc(-c2nc3cnccn3c2NC2CCCC2)cc1 | 1 | 0 | 21 | x | -4 | 99*
CCOC(=O)N1CCC(NC(=O)CSCc2nc(-c3ccc(OC)c(OC)c3)oc2C)CC1 | 0 | 0 | 26 | -5 | -3 | 98*
Cc1ccc(-c2cc(-c3n[nH]c(=S)n3C)c3ccccc3n2)cc1 | -1 | 3 | 4 | 19 | -3 | 97*
COC(=O)C1=C(C)N(C)C(=NCc2ccccc2C(F)(F)F)NC1c1ccc(Cl)cc1 (configuration not stated) | x | x | x | 5 | x | x
